Laboratory results reported in PubChem BioAssay AID2625 (National Center for Advancing Translational Sciences (NCATS), 2010).
Inconclusive results are not listed. Active and inactive are the calls of the source. Calls follow the shape of the dose curve; as a rule, active = well fitted curve in the direction sought with a large enough effect; inconclusive = small, poorly fitted or top-dose-only effect, or effect the other way, or another doubt; inactive = no such curve, though single readings can be large or run the other way.

molecular target: Pyruvate kinase PKLR (Homo sapiens) (UniProt P30613); assay: Secondary LDH Assay for Activators of Human Liver Pyruvate Kinase: for Probe SAR; conditions: purified hPK-L, LDH-coupled NADH fluorescence kinetic; series mostly up to 58.2 µM
Excerpt: NIH Chemical Genomics Center [NCGC]
Matthew G. Vander Heiden, M.D., Ph.D. [Harvard Medical School, 77 Avenue Louis Pasteur, Boston, MA 02115]
Human pyruvate kinase liver (hPK-L)enzyme was supplied as a highly purified (>95% pure) preparation from Harvard Medical School and a secondary assay was used to evaluate compounds. This assay couples the formation of pyruvate from hPK-R using lactate dehydrogenase (LDH) and NADH. The depletion of NADH is followed in a fluorescent-based kinetic assay that follows the formation of pyruvate to lactate, as catalyzed LDH. Pyruvate kinase substrates, PEP and ADP, were present in the assay at 0.1 mM and 4 mM respectively. In this kinetic assay initial rates were determined by following the fluorescence of NADH depletion.
NCGC Assay Protocol Summary:
Three uL of substrate mix (final concentration, 50 mM Tris-Cl pH 8.0, 200 mM KCl, 15 mM MgCl2, 0.1 mM PEP, 4.0 mM ADP, and 0.2 mM NADH) was dispensed into black-solid 1536 well plates. 23 nL of compounds were delivered by a pin tool and 1 uL of enzyme mix (final concentrations, 10 nM hPK-L and 1 uM of LDH) was added. Plates were immediately placed in ViewLux (Perkin Elmer) and NADH fluorescence was determined at 30 second exposure intervals for between 3 and 6 minutes. Data were normalized to the uninhibited and EC100 activation using known activators such as fructose-bis-phosphate.

Pyruvate kinase PKLR (Homo sapiens), sequence (P30613 whole entry, looked up): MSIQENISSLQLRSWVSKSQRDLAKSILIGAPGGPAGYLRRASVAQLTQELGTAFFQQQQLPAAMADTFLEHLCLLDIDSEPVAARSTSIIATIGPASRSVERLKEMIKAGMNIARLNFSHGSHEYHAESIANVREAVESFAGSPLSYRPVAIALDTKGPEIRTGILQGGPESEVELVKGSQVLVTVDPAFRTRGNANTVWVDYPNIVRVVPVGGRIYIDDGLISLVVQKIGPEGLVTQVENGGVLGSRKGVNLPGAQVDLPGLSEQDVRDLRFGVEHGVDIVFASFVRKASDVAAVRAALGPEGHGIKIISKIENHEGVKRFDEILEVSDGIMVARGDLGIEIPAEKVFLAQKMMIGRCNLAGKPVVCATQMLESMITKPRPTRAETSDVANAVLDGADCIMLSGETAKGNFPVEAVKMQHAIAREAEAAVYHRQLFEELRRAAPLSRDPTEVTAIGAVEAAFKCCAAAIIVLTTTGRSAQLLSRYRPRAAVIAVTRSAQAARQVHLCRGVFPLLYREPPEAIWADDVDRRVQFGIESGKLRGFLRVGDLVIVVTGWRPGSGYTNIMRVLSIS

outcome, inactive:
O=C1CCc2cc(S(=O)(=O)Nc3cccnc3)ccc2N1
O=S1(=O)N=C(Oc2ccc(Cl)cc2)c2ccccc21
O=C1CCc2cc(S(=O)(=O)Nc3ccc4ccccc4c3)ccc2N1
O=C1c2ccccc2C(=O)N1c1nccs1
Cc1ccc(NS(=O)(=O)c2ccc3[nH]c(=O)[nH]c3c2)cc1C
O=C1c2ccccc2C(=O)N1c1ccc2ncccc2c1
COc1ccc(N2C(=O)c3ccccc3C2=O)cc1
Cc1ccc(NS(=O)(=O)c2cc3c(cc2Cl)NC(=O)C3)cc1C
Cc1ccc(NS(=O)(=O)c2ccc(N3CCCC3=O)cc2)cc1C
CCNc1cccc(S(=O)(=O)N2CCCN(S(=O)(=O)c3ccc4c(c3)OCCO4)CC2)c1
O=C1CCc2cc(S(=O)(=O)Nc3ccncc3)ccc2N1
Cc1ccccc1Nc1c(-c2ccc(Cl)s2)nc2ccccn12
Cc1ccc(NS(=O)(=O)c2cc3c(cc2-c2ccco2)NC(=O)CO3)cc1C
Cc1ccc(NS(=O)(=O)c2ccc3c(c2)CCC(=O)N3)cc1Cl
O=C1c2ccccc2C(=O)N1c1cccc(Cl)c1
Cc1ccc(NS(=O)(=O)c2cc3c(cc2Br)NC(=O)CO3)cc1C
Cc1ccc(NS(=O)(=O)c2cccc(C(=O)O)c2)cc1C
Cc1ccc(NS(=O)(=O)c2cc3c(cc2Cl)CCC(=O)N3)cc1Cl
Cc1ccc(N[S+](=O)([O-])c2cc3c(cc2CCc2ccccc2)NC(=O)CO3)cc1C
CNc1cccc(S(=O)(=O)N2CCN(S(=O)(=O)c3ccc4c(c3)OCCO4)CC2)c1
Cc1ccc(NS(=O)(=O)c2ccc3c(c2)CCCC(=O)N3)cc1C
O=C1NS(=O)(=O)c2ccccc21
O=C1c2ccccc2C(=O)N1C1CCCCC1
O=C1CCc2cc(S(=O)(=O)NCc3ccccc3)ccc2N1
Cc1ccc(NS(=O)(=O)c2ccc3c(c2)C(Cl)(Cl)C(=O)N3)cc1C
O=C1CCc2cc(S(=O)(=O)Nc3cccc4ccccc34)ccc2N1
Cc1ccc(NC(=O)c2ccc3c(c2)CCC(=O)N3)cc1C
O=C1CCc2cc(Cl)c(S(=O)(=O)Nc3ccc(Cl)c(Cl)c3)cc2N1
Nc1cc(S(=O)(=O)N2CCN(S(=O)(=O)c3ccc4c(c3)OCCO4)CC2)ccn1
O=C1c2ccccc2C(=O)N1c1ccccn1
Cc1ccc(NS(=O)(=O)c2ccc3c(c2)N(C)CCO3)cc1C
O=C1c2ccccc2C(=O)N1c1ncccc1O
COc1cccc(Cn2ncc3c4sc(S(C)=O)cc4n(C)c3c2=O)c1 (stereo not given)
COc1cccc(NS(=O)(=O)c2ccc3c(c2)CCC(=O)N3)c1
Cc1ccc(NS(=O)(=O)c2cc3c(cc2F)NC(=O)CC3)cc1C
COc1cc(N2C(=O)c3ccccc3C2=O)c2ncccc2c1
CSc1cc2c(s1)c1cnn(Cc3cccc(N)c3)c(=O)c1n2C
CN(C)c1cccc(S(=O)(=O)N2CCN(S(=O)(=O)c3ccc4c(c3)OCCO4)CC2)c1
Cc1ccc(NS(=O)(=O)c2cc3c(cc2-c2ccsc2)NC(=O)CO3)cc1C
Cc1ccc(NS(=O)(=O)c2ccc3c(c2)CCO3)cc1C
